In PubChem BioAssay (NCATS):
Results filed as inconclusive are left out. Activity calls are given as the source filed them. Calls follow the shape of the dose curve; as a rule, active = well fitted inhibition curve with a large enough effect; inconclusive = small, poorly fitted or top-dose-only effect; inactive = no such curve, though single readings can be large or run the other way.

Molecular target: Tumor susceptibility gene 101 protein (Homo sapiens) (UniProt Q99816)
Experiment: qHTS Assay for Iinhibitors of HIV-1 Budding by Blocking the Interaction of PTAP/TSG101: Hit Validation (AID 651600); also: nearly all actives have a fitted effect of over 70% in size
Conditions: PTAP peptide/TSG101 UEV interaction, biochemical assay; series mostly up to 57.5 µM; activity change, negative = inhibition: at the top concentration
In short: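 Displacement of a FITC-labeled PTAP-motif peptide (50 nM) from the Tsg101 binding domain (10 uM) was monitored by fluorescence polarization after a 20 min room-temperature incubation.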
% is scaled to controls: 0 for no effect and ±100 for the full control effect; potency is read from the fitted curve at half-maximal effect.

Sequence of Tumor susceptibility gene 101 protein (Homo sapiens) (Q99816 whole entry, looked up): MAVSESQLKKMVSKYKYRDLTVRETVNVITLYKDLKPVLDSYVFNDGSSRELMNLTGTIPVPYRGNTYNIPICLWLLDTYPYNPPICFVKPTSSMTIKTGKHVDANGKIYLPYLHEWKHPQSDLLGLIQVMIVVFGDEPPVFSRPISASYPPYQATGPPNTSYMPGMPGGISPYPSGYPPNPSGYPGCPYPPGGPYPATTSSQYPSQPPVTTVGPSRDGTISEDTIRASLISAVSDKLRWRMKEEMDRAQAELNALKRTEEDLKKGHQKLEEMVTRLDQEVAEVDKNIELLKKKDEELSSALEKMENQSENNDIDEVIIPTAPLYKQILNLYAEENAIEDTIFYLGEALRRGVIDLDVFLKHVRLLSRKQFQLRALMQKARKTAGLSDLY

Potency, active:
CN1C(=O)NC(c2ccccc2[N+](=O)[O-])C2=C1CCCC2=O (centres undefined) 16.3 µM, Cc1ccc(NC(=O)/C(C#N)=C(\N)C(Cl)(Cl)Cl)nc1 18.3 µM, CCC(=O)Oc1ccc2c(c1)O/C(=C\c1ccco1)C2=O 16.3 µM, CC1=CC(=C(C#N)c2nc3ccccc3s2)C=C(C)N1CC1CCCO1 (centres undefined) 16.3 µM, Cc1cc(C)c[n+](-c2[nH]c(=O)sc2/C=N/NC([S-])=Nc2ccccc2)c1 18.3 µM, O=C(NCc1cccc(F)c1)c1cccc2c1C(=O)c1ccc(N3CCC(Cc4ccccc4)CC3)cc1S2(=O)=O 10.3 µM, CCCCCCn1c(=O)[nH]c2nc3cc(N)ccc3nc2c1=O 14.6 µM, CCN(CC)CCCNc1ccc2ncn3c4ccc(O)cc4c(=O)c1c23 4.61 µM, CNc1c2cccc(C)c2nc2c(C(=O)NCCN(C)C)cccc12 16.3 µM, Cc1oc2cc(O)ccc2c(=O)c1-c1nncn1-c1ccccc1 20.6 µM, C/C(=N/NC(=O)c1ccncc1)c1cc2ccc(O)cc2oc1=O 14.6 µM, O=C(NCc1cccc(C(F)(F)F)c1)c1cccc2c1C(=O)c1ccc(N3CCC(Cc4ccccc4)CC3)cc1S2(=O)=O 14.6 µM, Cn1c(=O)c(Nc2ccc(Cl)cc2)c2c3c(cccc31)C(=O)c1ccccc1-2 10.3 µM, COCCN(CCOC)Cc1c(O)ccc2c1O/C(=C\c1ccco1)C2=O 13 µM, O=C(OCCN1C(=O)c2cccc3c(N4CCOCC4)ccc(c23)C1=O)c1ccc(Cl)cc1 18.3 µM, CC(C)c1cc(=O)oc2c3c4c(cc12)CCCN4CCC3 5.17 µM, O=[n+]1c2c(n([O-])c3cc(F)c(N4CCCC4)cc31)CCC2 13 µM

Activity change, negative = inhibition, inactive:
Cc1ccc(C(=O)Nc2ccc(C(=O)O)cc2)cc1S(=O)(=O)NCc1ccccc1 1.48%, CCn1c(/C=C/c2cc[n+](C)cc2)nc2ccccc21 -28.1%, CCC1CCCCN1C(=O)c1cc2cc(Br)ccc2oc1=O (centres undefined) -0.278%, Oc1c(C=Nc2ccccc2)sc2ccccc12 -4.91%, COc1ccc(OC)c(NC(=O)CCN2CC(C)CC(C)C2)c1 (centres undefined) 5.24%, C#CCn1cc(C=C2C(=O)c3ccccc3C2=O)c2ccccc21 -13.4%, Cc1ccc(Nc2ccc([N+](=O)[O-])ccc2=O)cc1 -10.1%, CC1C2C(c3ccccc3)N(C)C(=O)N(C)C2N(C)C(=O)N1C (centres undefined) -7%, CCN(CC)c1ccc2cc(-c3nc(-c4ccc(OC)cc4)cs3)c(=O)oc2c1 13.8%, CCOC(=O)N1CCN(c2nc3ccccc3nc2C(C#N)S(=O)(=O)c2ccc(C)cc2)CC1 (centres undefined) -8.86%, COc1ccc(-c2cc(C(=O)N3CC(C)CC(C)C3)c3ccccc3n2)cc1OC (centres undefined) 14.9%, Brc1ccc(-c2nc3ccccn3c2Nc2ccc3c(c2)OCCO3)o1 -1.55%, CCc1c(C)sc(NC(=O)c2ccccc2[N+](=O)[O-])c1C(N)=O 7.8%, CCCCCOc1ccc(/C=c2\sc3nc(=O)c(-c4ccccc4)nn3c2=O)cc1OC -11.2%, O=C1NC(c2ccco2)Nc2sc3c(c21)CCN(Cc1ccccc1)C3 (centres undefined) 10.5%, CCCn1c(=N)c(S(=O)(=O)c2ccccc2)cc2c(=O)n3cccc(C)c3nc21 12.9%, O=c1[nH]c(=O)n(-c2cc(Br)c(O)c(Br)c2)cc1Br -14.2%, CCc1cc(C(=O)OC)c(NC(=O)CC2Nc3cc(C)c(C)cc3NC2=O)s1 (centres undefined) 5.17%, Nc1ccc2c(c1)C/C(=C/c1ccco1)C2=O -11%, Cc1cc(=O)c2c([nH]1)c(C)cc1[nH]c(C)c(C)c12 13.6%, CC(=O)N1c2ccccc2C(=O)C1N1CCCCC1 (centres undefined) -14%, CCN(C(=O)c1sc2nc3n(c(=O)c2c1C)CCCC3)c1ccccc1F 1.87%
